# Bioassay records from PubChem BioAssay.
# LASV entry inh: qHTS for Inhibitors of binding or entry into cells for Lassa Virus; Lassa virus pseudotype entry inhibition, cell reporter; Potency, µM (series often up to 37.9 µM), for inactives: top-dose activity change, negative = inhibition, actives largely listed as inhibitors; 1.2% of 300,000 active; calls by dose curve; tested in HEK293 cells; further: nearly all actives have a fitted effect of over 50% in size
# VACV Venus inh: qHTS for Stage-Specific Inhibitors of Vaccinia Orthopoxvirus: Venus Reporter Primary qHTS; Vaccinia virus Venus reporter expression, fluorescence; Potency, µM (doses to about 36.5 µM), for the others: top-dose activity change, negative = inhibition, hits mostly inhibitors; 0.46% of 330,000 active; AID 720580, 2013; calls by dose curve; tested in A549 cells; further: nearly all actives have a fitted effect of over 30% in size
# Vaccinia mCherry: qHTS for Stage-Specific Inhibitors of Vaccinia Orthopoxvirus: mCherry Reporter Primary qHTS; Potency, µM (highest dose often 36.5 µM), without a hit: top-dose activity change, negative = inhibition, usual class: inhibitors; Vaccinia virus mCherry reporter infection, fluorescence; AID 720579, 2013; 0.63% of 310,000 active; calls by dose curve; tested in A549 cells; further: nearly all actives have a fitted effect of over 35% in size
# Marburg entry inh: qHTS for inhibitors of binding or entry into cells for Marburg Virus; Marburg virus pseudotyped entry inhibition, cell reporter; 1.8% of 300,000 active; Potency, µM (titrated, usually from 37.8 µM), for inactives: at the highest dose activity change, negative = inhibition, usual class: inhibitors; calls by dose curve; tested in HEK293 cells
# FMDV antiviral: High Throughput Screening for Foot and Mouth Disease Virus Antivirals; FMDV antiviral cell-based qHTS; Potency, µM (series often up to 57.9 µM), without a hit: at the highest dose activity change, negative = inhibition, most hits filed as inhibitors; 1.2% of 410,000 active; AID 1159524, 2015; calls by dose curve; tested in HEK293T cells; further: read-out not given here; nearly all actives have a fitted effect of over 45% in size
# HCV inhibitor: qHTS Assay for Inhibitors of Hepatitis C Virus (HCV). 3.4% of 340,000 active. Huh7.5.1 HCVcc-Cre infection, luciferase reporter, 44 h. Potency, µM (doses to about 41.8 µM), for the others: at the highest dose activity change, negative = inhibition, usual class: inhibitors; active means well fitted inhibition curve with a large enough effect; inconclusive means small, poorly fitted or top-dose-only effect, or another doubt; inactive means no such curve, though single readings can be large or run the other way
#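 HCVcc-Cre virus at an moi near 0.5 was added right after compound to cells cultured 4 h from seeding (1,000 cells/well). Luciferase activity was determined 44 h later, 15 min after substrate addition at RT.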
# * hit, by the source's call; i = inactive; ? = inconclusive; . = no result shown; [ ] = another dose, or the depositor's remark. Compounds with a hit are over-represented: about 5.3% of the library has one in this group of screens. On the % scale 0 is the no-effect control and ±100 the full control effect; potency means the concentration at half of the fitted maximal effect.
SMILES,LASV entry inh,VACV Venus inh,Vaccinia mCherry,Marburg entry inh,FMDV antiviral,HCV inhibitor
CC(C(=O)NCCc1ccc(Cl)cc1)n1c(=O)c2cccn2c2cccnc21 (stereo not given),.,.,.,.,-27%,11µM*
COc1cc(OC)cc(C(=O)NCCCCCCNC(=O)c2cc(OC)cc(OC)c2)c1,17%,-28%,-19%,?,-26%,7.1µM*
O=C(c1ccc(Cn2c(=S)[nH]c3ccccc3c2=O)cc1)N1CCN(c2ccccn2)CC1,?,?,-24%,?,?,11µM*
CCOC(=O)N/N=C1\C[C@@H](O)[C@@H](O)[C@@H]2[C@@H]3C(=O)N(Cc4ccc5c(c4)OCO5)C(=O)[C@@H]3CC[C@@H]12,.,.,.,-22%[14.2 µM],.,.
CCOC(=O)C1Nc2ccc(C(F)(F)F)cc2C2c3ccccc3CC12 (stereo not given),.,?,?,.,28µM*,?
COc1ccc(NCc2ccc3c(c2)OCO3)cc1Cl,28%,-1%,11µM*,12%,.,11%
COCCCNCCOc1ccc(C(C)(C)c2ccccc2)cc1,?,-19%,-23%,16µM*,-17%,10µM*
Cn1cccc1C(=O)NC(=O)COC(=O)c1ccc(S(C)(=O)=O)cc1,1%,-22%,-6%,?,8%,2%
CCC(O)C1CCN(C(=O)c2cc(COc3ccc4ncccc4c3)on2)CC1 (stereo not given),?,-24%,-18%,?,?,1.8µM*
Cc1ccc2[nH]c(CSc3nnc(COc4ccccc4C)n3C)cc(=O)c2c1,-2%[46.1 µM],-8%,-9%,.,?,.
Cc1ccc(/C=C2\C(=O)NC(=O)N(Cc3ccccc3Cl)C2=O)o1,.,.,.,.,32µM*,0%
Cc1oc2c(c1C(=O)N1CCC(C)CC1)C(=O)c1ccccc1C2=O,-26%,?,?,?,?,?
N/C(=N\OC(=O)/C=C/c1ccccc1Cl)c1cccnc1,-14%,3%[7.34 µM],-8%[7.34 µM],?,55%,-3%
Oc1c(CN2CCN(c3ccccn3)CC2)cc(Cl)c2cccnc12,13µM*,11µM*,.,7.1µM*,?,5µM*
CCOC(=O)C1(CCOc2ccccc2)CCN(Cc2ccc(O)c(OCC)c2)CC1,?,-12%,?,11µM*,-26%,?
CN1C(=O)/C(=C\c2ccccc2F)Sc2ccc(C(=O)NC3CCN(Cc4ccccc4)CC3)cc21,.,.,.,.,?,4µM*
Cc1cc(C)nc(N/C=C(\C#N)C(=O)c2cccc(CSc3ccccc3)c2)n1,.,-7%,-8%,.,.,.
CCn1c(/C=C/Nc2ccccc2)[n+](CC)c2cc(Cl)c(Cl)cc21,?,-23%,-11%,13µM*,-18%,?
O=C(Nc1ccc2[nH]c3c(c2c1)CCCC3)c1ccco1,1%,-28%,.,?,7%,13µM*
CCCCCC(=O)N1C[C@@H](O)[C@H](n2cc(-c3ccc(F)cc3)nn2)C[C@H]1c1ccccc1,-7%[46.1 µM],.,.,.,.,.
O=C(CCS(=O)(=O)c1ccccc1)Nc1nc(-c2cccs2)cs1,-29%,4µM*,?,?,-30%,1%[8.37 µM]
COc1ccc(NC(=O)Cn2cnc3c(nc4n3CCCCC4)c2=O)c(OC)c1,0%[46.1 µM],10%,4%,.,-15%,.
CCC(=O)OCCNc1cc(Sc2nc3ccccc3s2)c2nonc2c1[N+](=O)[O-],?,.,.,?,25µM*,-28%
CN1C(=O)C(=Cc2ccc(OCCN(C)c3ccccn3)cc2)C(=O)N(C)C1=O,.,.,.,.,6%,14%
COc1ccc(C2Sc3ccccc3N(CCN(C)C)C(=O)[C@@H]2OC(C)=O)cc1 (stereo not given in full),.,-5%,-2%,?,-5%,.
CC1CCn2c(nc3cc(C(=O)NCc4ccccc4)ccc32)C1 (stereo not given),26%[46.1 µM],-15%[7.34 µM],-20%[7.34 µM],.,41%,.
CC(C)=CCN1CCN(CCC2=C(C)CCCC2(C)C)CC1CCO (stereo not given),.,.,.,.,-14%,?
